Screens as filed in PubChem BioAssay.
TWEAK Fn14 block = TWEAK-Fn14 signaling inhibition | TWEAK-stimulated Fn14 reporter cells, luciferase luminescence, 8 h | inhibition, % at 10 µM | 2% of 360,000 active | AID 1159606; in the data active = inhibition above about 50%
HIF-2a inh = HIF-2a inhibition; 786-0 RCC cells HIF-2a reporter, luciferase luminescence, overnight; inhibition, % at 18.8 µM; 0.72% of 360,000 active; AID 624352;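 active = inhibition of the luminescence signal of 40% or more relative to plate controls, in a single-dose primary screen at 18.75 µM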
CF NFkB block = blocks PAF-induced NF-kB reporter in cystic fibrosis cells; KKLEB NF-kB-GFP reporter, GFP fluorescence overnight; inhibition, % at 5 µM; 0.86% of 360,000 active; AID 588850;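 active = at least 50% inhibition at 5 µM, scaled per plate between neutral and stimulator controls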;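 note: PAF is a Pseudomonas aeruginosa culture filtrate used as stimulus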
KKLEB tox = reduces viability of KKLEB cystic fibrosis airway cells | KKLEB CF airway cells viability, ATPlite luminescence, overnight; hits give low values; cells stimulated with P. aeruginosa culture filtrate | activity change (cytotoxicity), % at 5 µM | 0.36% of 360,000 active | AID 602141;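 active = corrected activity change at or below -50% at 5 µM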
hiPSC survival = hiPSC single-cell survival enhancement; ATPlite luminescence; 100% = ROCK inhibitor wells, 0% = DMSO; survival enhancement, % at 20 µM; 0.044% of 360,000 active; AID 602274; in the data active = survival enhancement above about 18%;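 note: cells exposed to compounds for 16 hours before the ATP read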
LGR2 antag = inhibitors of bursicon-induced Drosophila LGR2 receptor cAMP signaling. HEK293 LGR2, CRE-luciferase, bursicon-stimulated, 4 h. inhibition, % at 9.99 µM. 0.35% of 380,000 active;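 active = drop in luminescence signal, shown as inhibition above about 50% in the replicate tests, limit read from the data, passing the limit was not always enough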;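 note: agonist challenge used bursicon conditioned medium at about half maximal strength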
Hits are given with their value. Sampled rows, rich in hits. Any-hit rate of the full collection: about 2.3%.

Screening O=C(Nc1ccccc1)C1=C[C@H](C2CCCCC2)C[C@H](OCCCCO)O1 returned TWEAK Fn14 block 57, HIF-2a inh inactive, CF NFkB block inactive, KKLEB tox inactive, hiPSC survival inactive and LGR2 antag inactive.
For COc1ccc2c3c([nH]c2c1)[C@@H](CO)N(C(=O)NC(C)C)CC31CCN(C(=O)NC(C)C)CC1 the results were LGR2 antag inactive.
CNC[C@H]1OCCCC[C@H](C)Oc2ccc(NS(C)(=O)=O)cc2C(=O)N([C@@H](C)CO)C[C@@H]1C was read as LGR2 antag inactive.
For O=C(NC1CCCC1)[C@H]1[C@H](CO)[C@H]2Cn3c(ccc(-c4ccccc4)c3=O)[C@@H]1N2CCc1ccccc1 the results were LGR2 antag inactive.
COc1ccc(C(=O)N=c2nc3ccccn3s2)cc1 was read as TWEAK Fn14 block 97, HIF-2a inh 46, CF NFkB block inactive, KKLEB tox inactive and hiPSC survival inactive.
For CCCn1c(SCc2ccccc2)nc2c1c(=O)[nH]c(=O)n2C the results were TWEAK Fn14 block inactive, HIF-2a inh inactive, CF NFkB block inactive, KKLEB tox inactive and hiPSC survival 32.
For O=C(C[C@H]1CC[C@@H]2[C@H](COC[C@H](O)CN2C(=O)c2ccccn2)O1)NC1CCC1 the results were LGR2 antag inactive.
Screening CC(=O)c1ccc(-n2c(C)ccc2-c2ccccc2)cc1 returned TWEAK Fn14 block 82, HIF-2a inh inactive, CF NFkB block inactive, KKLEB tox inactive and hiPSC survival inactive.
`COc1cccc(OCc2ccc(C(=O)NCC3CCCO3)cc2)c1` (configuration not stated) gave TWEAK Fn14 block 63, HIF-2a inh inactive, CF NFkB block inactive, KKLEB tox inactive, hiPSC survival inactive and LGR2 antag inactive.
`O=S(=O)(c1ccc(NC(=S)NC23CC4CC(CC(C4)C2)C3)cc1)N1CCCCC1` gave TWEAK Fn14 block 70, HIF-2a inh inactive, CF NFkB block inactive, KKLEB tox inactive, hiPSC survival inactive and LGR2 antag inactive.
For COc1ccc(/C=N\NC(=O)c2ccc(Cn3cc(Br)c([N+](=O)[O-])n3)o2)c(OC)c1C the results were TWEAK Fn14 block 63, HIF-2a inh inactive, CF NFkB block inactive, KKLEB tox inactive and hiPSC survival inactive.
Screening O=C(Nc1nc(-c2ccc(Cl)cc2)cs1)c1cccnc1 returned TWEAK Fn14 block inactive, HIF-2a inh inactive, CF NFkB block inactive, KKLEB tox inactive and hiPSC survival inactive.
Screening COCC(=O)Nc1ccc2c(c1)OC[C@@H](C)N(Cc1ccccc1OC)C[C@@H](C)[C@@H](OC)CN(C)C2=O returned LGR2 antag inactive.
COc1cccc(C2=NO[C@@H]3C(=O)N(Cc4ccccc4)C(=O)[C@H]23)c1OC was read as TWEAK Fn14 block inactive, HIF-2a inh inactive, CF NFkB block inactive, KKLEB tox inactive and hiPSC survival inactive.
C[C@@H]1CN([C@H](C)CO)C(=O)c2cc(NS(=O)(=O)c3ccccc3)ccc2O[C@H]1CN(C)S(=O)(=O)c1ccccc1 was read as LGR2 antag inactive.
Cc1cccc(C(=O)NCC(=O)OCC(=O)c2cc(C)n(CC3CCCO3)c2C)c1 (configuration not stated) was read as TWEAK Fn14 block 59, HIF-2a inh inactive, CF NFkB block inactive, KKLEB tox inactive, hiPSC survival inactive and LGR2 antag inactive.
Cc1cc(C(=O)CSc2nnc(-c3ccco3)o2)c(C)n1CC1COc2ccccc2O1 (configuration not stated) was read as TWEAK Fn14 block 85.5, HIF-2a inh inactive, CF NFkB block inactive, KKLEB tox inactive and hiPSC survival inactive.
`Cc1c[n+](CC(=O)c2ccccc2)cs1` gave TWEAK Fn14 block 90.0, HIF-2a inh inactive, CF NFkB block inactive, KKLEB tox inactive, hiPSC survival inactive and LGR2 antag inactive.
For CCOC(=O)c1sc2ccccc2c1NC(=O)c1coc2ccccc2c1=O the results were TWEAK Fn14 block 57, HIF-2a inh inactive, CF NFkB block inactive, KKLEB tox inactive, hiPSC survival inactive and LGR2 antag inactive.
`Nc1nc(Nc2ccccc2)sc1C(=O)c1ccccc1` gave TWEAK Fn14 block 62, HIF-2a inh inactive, CF NFkB block 87, KKLEB tox inactive, hiPSC survival inactive and LGR2 antag 71.
